From PubChem BioAssay
Sampled rows, rich in hits. Any-hit rate of the full collection: about 2.2%.
Nrf2 activator = qHTS of Nrf2 Activators; AREc32 ARE-luciferase reporter (MCF7-derived line), luminescence, 24 h; Potency, µM (highest dose often 46.1 µM), for the others: at the top dose activation, hits mostly activators; 0.31% of 410,000 active; AID 624171, 2012; note: % of control where 0% means no effect; nearly all actives have a fitted effect of over 65% in size
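ARE activation measured as luciferase luminescence (Steady-Glo, 30 min RT) in AREc32_Fluc cells after 24 hr compound exposure at 37 deg C, 5% CO2; cells seeded overnight at 1000/well in OPTI-MEM, 5% FBS.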
Pin1 inh = qHTS Assay to Find Inhibitors of Pin1. Pin1 FP peptide displacement, HiFluor488, 10 min. Potency, µM (doses to about 115 µM), without a hit: top-dose activity, negative = inhibition, most hits filed as inhibitors. 0.009% of 390,000 active; active = well fitted inhibition curve with a large enough effect in the polarisation, with a control signal flat, not every such curve was filed as active; inconclusive = small, poorly fitted or top-dose-only effect, or effect the other way, or a change in a side signal; inactive = no such curve, though single readings can be large or run the other way; the % refers to the polarisation; note: % is set by controls: 0 for no effect and ±100 for the full control effect
Target sequence (Q13526 whole entry, looked up): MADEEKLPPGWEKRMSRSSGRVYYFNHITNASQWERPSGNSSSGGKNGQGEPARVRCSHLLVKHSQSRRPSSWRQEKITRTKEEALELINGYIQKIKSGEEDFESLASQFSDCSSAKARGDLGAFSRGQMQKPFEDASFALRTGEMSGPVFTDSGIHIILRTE
A549 viability = Nrf2 qHTS screen for inhibitors: counterscreen for cytotoxicity | Potency, µM (titrated, usually from 46 µM), for inactives: top-dose activity change, negative = cytotoxicity, actives largely listed as inhibitors | A549 ARE-Fluc cells, CellTiter-Fluor viability, 18-24 h | 0.16% of 390,000 active; note: % is set by controls: 0 for no effect and ±100 for the full control effect
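Cytotoxicity counterscreen: CellTiter-Fluor fluorescence was measured in A549 ARE_Fluc cells after 18-24 h of compound exposure in a concentration series. The subsequent BugLite luminescent read reports ARE-luciferase activity.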
Nrf2 inh = Nrf2 qHTS screen for inhibitors; A549 ARE-Fluc reporter, luciferase luminescence, 18-24 h; Potency, µM (titrated, usually from 46 µM), for inactives: at the top dose activity change, negative = inhibition, actives largely listed as inhibitors; 2.1% of 360,000 active; AID 504444, 2011; note: % is set by controls: 0 for no effect and ±100 for the full control effect; nearly all actives have a fitted effect of over 60% in size
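Reporter: ARE-Fluc in A549. Exposure: 18-24 h, 37 °C, 5% CO2, 5% FBS OPTI-MEM. Readouts: fluorescent cytotoxicity (CellTiter-Fluor), then luminescent Nrf2 signal after BugLite.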
* = called active by the depositor; ? = inconclusive; / = no result given; [ ] = remark or other dose. Unless noted, calls come from the whole dose curve; as a rule, active = well fitted curve in the direction sought with a large enough effect; inconclusive = small, poorly fitted or top-dose-only effect, or another doubt; inactive = no such curve, though single readings can be large; an effect the other way counts as inactive or inconclusive. Potency is the fitted concentration of half-maximal effect.

SMILES	Nrf2 activator	Pin1 inh	A549 viability	Nrf2 inh
Cc1cc2c(s1)c1cnn(Cc3cc(F)c(F)c(F)c3)c(=O)c1n2C	/	-7%	-13%	12%
Cc1ccccc1-c1nc(CS(=O)(=O)CC(=O)NCc2ccccc2)c(C)o1	-1%	-4%	-2%	-9%
Cc1cccc(NC(=O)CN2C(=O)CCn3nc(-c4cccn4C)cc32)c1C	4%	10%	-1%	/
Cc1[nH]n2c(=O)cc(-c3ccc(Cl)cc3)nc2c1-c1ccccc1	0%	-26%	-17%	7.3µM*
CC(=O)c1ccc(-c2ccc(C3C4C=CCCC4(C)C(=O)N3Cc3ccccc3)c(F)c2)cc1 (stereo not drawn)	/	5%	-15%	?
COc1ccc(/C=C2\CCC/C(=C\C=N\N(C)C)C2=O)cc1	14µM*	?	-14%	-26%
CCN(CC)C(=O)c1oc2ccc(S(=O)(=O)N3CCCCCC3)cc2c1C	2%	0%	-5%	?
Cc1ccc(S(=O)(=O)c2nc(NN(C)C)sc2Cl)cc1	0%	-5%	-18%	23µM*
CCc1cccc(CC)c1N(COC)C(=O)Cn1c(C)nc2ccccc21	-4%	3%	-30%	?
CCC(C)C(NC(=O)OC(C)(C)C)C(=O)NC1COC2CC(n3cc(C)c(=O)[nH]c3=O)OC12 (stereo not drawn)	/	-4%	-11%	19%
O=C(NC(=S)Nc1ccc(NC(=O)c2cccs2)cc1)c1cc2ccccc2o1	0%	6%	-15%	?
CCOC(=O)c1cn(-c2c(Cl)cccc2Cl)c2cc(Cl)c([N+](=O)[O-])cc2c1=O	11µM*	4%	8%	5%
CCOC(=O)c1ccc(N2C(=O)c3[nH]nc(-c4ccc(C)cc4)c3C2c2cccc(F)c2)cc1 (stereo not drawn)	0%	32%	-18%	21µM*
COc1cc2c(cc1OC)CN(C(=O)CCCOc1ccc(Cl)cc1Cl)CC2	1%	-6%	-20%	18µM*
CN(C)CCNC(=O)c1cccc2nc3cccc(F)c3nc12	0%	-8%	10µM*	4.6µM*
Cc1ccc(NC(=O)c2ccco2)c([N+](=O)[O-])c1	11µM*	0%	-1%	93%
O=c1c2[nH]c3ccccc3c2ncn1Cc1ccco1	9%	-9%	-6%	4%
COc1ccc(C(O)(C2CCCCC2)C(CN2CCOCC2)c2ccccc2)cc1 (stereo not drawn)	0%	?	-16%	21µM*
O=C(NC(NC(=S)Nc1c(Cl)cccc1Cl)C(Cl)(Cl)Cl)c1cccc([N+](=O)[O-])c1 (stereo not drawn)	5%	16%	?	16µM*
CCN(CC)S(=O)(=O)c1ccc(C(=O)Nc2ccc(Cc3ccncc3)cc2)cc1	1%	12%	0%	21µM*
COCC(C)n1c(SCc2cc(C(=O)OC)c(C)o2)nc2ccccc2c1=O (stereo not drawn)	-1%	-2%	8%	?
O=C1N[C@@H](Cc2ccccc2)COC(=O)[C@H](Cc2ccc(F)cc2)CC/C=C/C[C@H]1CC(=O)N(CCO)Cc1ccccc1	-3%	1%	-26%	23µM*
COc1ccccc1NC(=O)CCCc1nc(-c2ccc(OC)c(OC)c2)no1	0%	4%	4%	?
C=C(C)[C@@H]1C2=CC(C(=O)OC)=C(C[C@@H](C(=C)C)[C@H]3O[C@H]3C3=C[C@H]1OC3=O)O2	/	?	-5%	5%
COc1cccc(C2C(C(=O)Nc3ccc(Cl)cc3)=C(C)Nc3c(C(=O)Nc4ccccc4)cnn32)c1OC (stereo not drawn)	9%	3%	0%	?
SMILES	Nrf2 activator	Pin1 inh	A549 viability	Nrf2 inh
CC(C)(C)OC(=O)Cc1nnc(-c2nc3ccccc3[nH]2)s1	/	9%	-3%	?
Clc1ccccc1-c1nn2c(-c3cc(-c4ccccc4)n[nH]3)nnc2s1	/	40%	-15%	23µM*
Cc1cc(Cl)c(S(=O)(=O)N2CCCCCC2)cc1OCC(=O)NC1CCCCC1	0%	5%	6%	0%
CCC(=O)NC(c1cccs1)c1cc([N+](=O)[O-])c2cccnc2c1O (stereo not drawn)	0%	6%	?	?
c1nc(NCCc2cnc[nH]2)c2cc(-c3ccc4c(c3)OCO4)ccc2n1	/	?	-1%	8%
O=C(COC(=O)c1ccc[nH]c1=O)Nc1ccc(S(=O)(=O)N2CCCC2)cc1	0%	-5%	-25%	0%
CC(C)(C)c1nnc(NC(=O)CCS(=O)(=O)c2ccccc2)s1	16µM*	0%	0%	-10%
CCc1ccc(-n2nc(C)c3c(C(=O)N4CCN(c5ccccc5)CC4)cc(C)nc32)cc1	4%	3%	0%	18µM*
O=C1CC(c2ccco2)CC(O)=C1C=Nc1cc(Cl)ccc1O (stereo not drawn)	10µM*	-1%	-8%	?
Cc1ccc(S(=O)(=O)N2CCOCC2)cc1C(=O)N1CCCC1	0%	0%	3%	?
Cc1ccc(Cn2cc(CCC(=O)NCC(C)c3ccccc3)c3ccccc32)cc1 (stereo not drawn)	2%	2%	?	18µM*
Cc1cccn2c(=O)c3cc(C(=O)NCCN4CCOCC4)c(=N)n(Cc4ccc(F)cc4)c3nc12	-1%	2%	?	16µM*
N#Cc1ccsc1NC(=O)CCS(=O)(=O)c1ccccc1	14µM*	13%	-1%	-15%
Cc1cccc(N2CCN(C(=O)CCC(=O)N3CC(C)Oc4ccccc43)CC2)c1C (stereo not drawn)	2%	1%	0%	18µM*
Cc1ccc(C(=O)C2CCN(C(=O)c3ccc(C)cc3)CC2)cc1	0%	-1%	-14%	23µM*
O=C(O)CSc1ccc2nnc(-c3cccnc3)n2n1	-1%	-3%	3%	4%
Cc1csc2c(N3CCN(C(=O)NC(C)(C)C)CC3)ncnc12	-1%	-7%	-16%	18µM*
Cc1[nH]n(-c2ccccc2)c(=O)c1C(=O)c1ccccc1	0%	3%	?	?
COc1cccc(C2c3c(ncn(-c4cccc(Cl)c4)c3=N)Oc3ccc4ccccc4c32)c1 (stereo not drawn)	/	40%	5%	2%
CSCCC(NC(=O)c1cccc(S(=O)(=O)N2CCOCC2)c1)c1nc2ccccc2[nH]1 (stereo not drawn)	0%	1%	6%	-7%
CCc1nnc(NC(=O)/C=C/c2ccco2)s1	4.5µM*	12%	?	20%
COc1ccc(C2C3=C(N=CN(CCN4CCOCC4)C3N)Oc3ccccc32)cc1OC (stereo not drawn)	/	2%	-1%	8%
CCOc1ccc(C(=O)Nc2cccc(-c3nc4cc(Cl)cc(Cl)c4o3)c2)cc1	6%	-2%	-2%	8%
O=C(Nc1cccc(S(=O)(=O)C(F)F)c1)c1ccc(S(=O)(=O)N2CCCCC2)cc1	1%	7%	?	16µM*
C[n+]1ccc(/C=N/Nc2nc(Cl)c(C#N)c(Cl)c2Cl)cc1	13µM*	57%	23%	-9%
SMILES	Nrf2 activator	Pin1 inh	A549 viability	Nrf2 inh
O=C(Nc1cccc(F)c1)C1CCN(S(=O)(=O)c2ccc3[nH]c4c(c3c2)CCCCC4)CC1	-1%	7%	-30%	18µM*
CCc1ccc(C2NC(=O)c3[nH]nc(-c4cccc(OC)c4)c32)cc1 (stereo not drawn)	5%	4%	-9%	7.3µM*
COc1ccc2c(c1)c1c(c(=O)n(-c3ccccc3C)c(=O)n1CC(N)=O)n2C	0%	-4%	-13%	-21%
Nc1c(N(CCC2=CCCCC2)C(=O)COc2ccc(F)cc2Cl)c(=O)[nH]c(=O)n1Cc1ccccc1	0%	20%	?	23µM*
Cc1cc(C(=O)CSc2ncnc3ccccc23)c(C)n1C1CC1	5%	?	0%	-16%
CC(=O)c1cccc(Oc2cc(NN3CCCCC3)c([N+](=O)[O-])cc2[N+](=O)[O-])c1	0%	-10%	?	?
